NR3A LBD binder = NR3A (human) ligand-binding domain modulation | NR3A LBD differential scanning fluorimetry, Tm shift; 0% = protein alone, 100% = glycine-bound protein | Tm shift relative to glycine control, % at 25 µM | 2.5% of 340,000 active | AID 1259313;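 active = melting temperature shift of at least 10% of the positive control shift, at one fixed dose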
SKN-1 block = blocks SKN-1 activity in C. elegans; AID 624304; inhibition, % at 21.8 µM; C. elegans VP596 Pgst-4::GFP/RFP ratio, acrylamide-induced, 24 h; 0.49% of 360,000 active;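 active = interference check ratio from 0.5 to 1.5 plus GFP to RFP signal ratio inhibition reaching or exceeding a fixed threshold, cut at about 30% in these data, passing the limit was not always enough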
SMARCA2 activ = SMARCA2 function activation, primary screen; MG213 cells, MMTV-luciferase reporter, dexamethasone, overnight; activation, % at 9.1 µM; 1% of 370,000 active; in the data active = activation above about 7.8%;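 note: 0% = vehicle wells and 100% = reference activator wells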
NadD inh = inhibitors of Staphylococcus aureus NadD. purified NadD enzyme, colorimetric absorbance read-out. inhibition, % at 20 µM. 0.78% of 360,000 active; in the data active = inhibition above about 26%
esBAF inh = SWI/SNF esBAF complex inhibition; AID 602393; 2% of 350,000 active; mouse ES cells, Bmi1-luciferase knock-in reporter, 24 h; 100% = twice the neutral-well signal; reporter increase, % at 12.5 µM; in the data active = activation above about 40%;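 note: 0% = median of the plate's neutral control wells and 100% = double that signal; a rise in the Bmi1 reporter signal indicates esBAF inhibition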
Vif inh = HIV Vif inhibition. 0.35% of 340,000 active. HEK293T cells, Vif self-association by quenched fluorescence, imaging, 24 h. inhibition, % at 7.49 µM. AID 602346; in the data active = inhibition above about 50%, passing the limit was not always enough
Starred values were filed as active, the others as inactive; nt = no result given. In the library only some 5.2% were active in any assay of this set; here they are far more common.

SMILES | NR3A LBD binder | SKN-1 block | SMARCA2 activ | NadD inh | esBAF inh | Vif inh
C[C@H](CO)N1C[C@H](C)[C@H](CN(C)C(=O)Nc2ccc(-c3cccs3)cc2)OCc2cn(nn2)CCCC1=O | nt | nt | nt | nt | -0.1 | nt
CO[C@@H](CN(C)C(=O)C1CCOCC1)[C@H](C)CN(C(=O)Nc1ccc(F)cc1)[C@@H](C)CO | nt | nt | nt | nt | 7.2 | nt
O=[N+]([O-])c1cccc(S(=O)(=O)NCCc2ccccc2)c1 | 0.6 | -2.1 | -1.6 | -5.0 | 5.9 | 9.0
Cc1ccc(N=C2NC(=O)/C(=C/c3cccn3C)S2)cc1C | 1.1 | 10.3 | -0.3 | -2.4 | nt | -12.1
COc1ccc(C(=O)Nc2nc3ccc(S(C)(=O)=O)cc3s2)cc1 | 10.4* | 6.2 | -2.8 | -0.9 | nt | 1.7
Clc1cccc(Oc2ncc(CN3CCOCC3)s2)c1 | 0.9 | 4.4 | 7.9* | -5.1 | 19.2 | -4.2
Cc1occc1C(=O)NNC(=O)Nc1ccc(F)cc1F | -0.1 | 5.0 | 1.1 | -0.4 | nt | 1.7
Nc1nn2c(-c3ccccc3)cc(=O)[nH]c2c1N=Nc1ccc(Br)cc1 | 24.8* | 3.5 | -0.3 | 77.0* | nt | 0.2
Cc1ccc(NC(=O)Nc2nnc(Cc3ccc([N+](=O)[O-])cc3)s2)cc1C | 25.1* | 4.4 | 2.7 | 12.4 | nt | -4.2
COc1ccc(C)cc1-n1nnnc1SC/C(O)=C(\C#N)c1nc2ccccc2[nH]1 | 3.8 | 18.0 | 0.8 | 6.1 | -8.6 | -6.9
Cc1nn(-c2ccccc2)c2ncc(C(=O)c3cc(Cl)ccc3O)cc12 | 3.8 | -4.4 | -4.9 | 1.4 | -1.3 | 1.9
CC1CN(S(=O)(=O)c2cccc(C(=O)N3CCC(C(N)=O)CC3)c2)CC(C)O1 (stereo not given) | -0.6 | 13.0 | 3.5 | 2.0 | -8.8 | 53.2*
COc1ccc(-c2csc(NC(=S)NC(=O)/C=C/c3ccco3)n2)cc1Br | 21.0* | -1.8 | 2.2 | 28.8 | -17.3 | nt
COc1cc2c3nnc(-c4ccc(F)cc4)c-3cn(Cc3ccc(F)cc3)c2cc1OC | -16.8 | -26.4 | 4.7 | 16.7 | 12.1 | 94.5*
S=c1[nH]nc(-c2ccccc2Cl)n1/N=C/C=C/c1ccco1 | 1.2 | 12.2 | -0.6 | -4.1 | nt | 0.4
COc1ccc(CN2CCN(c3nc4ccccc4s3)CC2)cc1 | 1.4 | 4.2 | 3.5 | -12.4 | 29.0 | -10.8
CC(OC(=O)c1ccc(Cl)c(S(N)(=O)=O)c1)C(=O)NCc1ccc2c(c1)OCO2 (stereo not given) | 14.1* | -9.2 | -1.7 | -5.9 | 3.0 | 1.1
O=C(N/N=C\c1cccc(Cl)c1)c1ccc(Cn2cc(Br)c([N+](=O)[O-])n2)o1 | 12.4* | 6.5 | -0.8 | 7.5 | nt | -0.5
Cc1nn2c(-c3ccc(Cl)cc3)ccnc2c1-c1ccccc1 | 3.6 | -4.8 | 0.8 | -3.1 | 57.0* | -7.4
O=C(C[C@H]1CC[C@@H](NC(=O)c2ccncc2)[C@@H](CO)O1)NCC1CCCCC1 | nt | nt | nt | nt | -0.8 | nt
Cc1nc(-c2cccc(NC(=O)c3ccc(-n4cccn4)cc3)c2)cs1 | 15.9* | -5.5 | -1.9 | 2.9 | 5.6 | 3.3
CCCCC(=O)OCC(=O)N1N=C(c2c[nH]c3ccccc23)C(O)C1c1ccc(OC)cc1 (stereo not given) | 30.2* | 1.2 | -4.2 | -2.4 | -2.3 | -14.0
C[C@@H]1CN([C@@H](C)CO)C(=O)c2cccc(NC(=O)c3ccncc3)c2O[C@H]1CN(C)Cc1ccc(-c2ccccc2)cc1 | nt | nt | nt | nt | 7.5 | nt
COc1cccc(C(=O)Nc2cccc(OC(C)=O)c2)c1 | 3.4 | -2.6 | 3.4 | 2.3 | 23.1 | 6.3
CCC(C)C(=O)OC1CCC=C2C=CC(C)C(CCC3CC(O)CC(=O)O3)C21 (stereo not given) | -1.0 | -1.9 | 1.8 | -0.2 | nt | -14.7
SMILES | NR3A LBD binder | SKN-1 block | SMARCA2 activ | NadD inh | esBAF inh | Vif inh
Cc1c(C#N)c(O)n(CCO)c(=O)c1N=Nc1ccc2c(c1)COC2=O | -1.3 | 47.6* | -0.7 | -5.4 | nt | 3.2
O=C(CCc1nnc(C2CCCCC2)o1)N1CCN(C2CCCCC2)CC1 | -0.8 | 8.1 | -0.6 | -5.5 | nt | -8.6
C[C@@H]1CN([C@@H](C)CO)C(=O)c2cccc(NC(=O)c3ccncc3)c2O[C@H]1CN(C)Cc1ccc(Cl)c(Cl)c1 | nt | nt | nt | nt | 7.0 | nt
Cc1ccc(NS(=O)(=O)c2ccc(NC(=O)c3ccc(Br)o3)cc2)c(C)c1 | 10.7* | 4.0 | -5.9 | 4.2 | 0.8 | -8.0
C=CCC1CCCCC1=C(C#N)c1ccccc1 (stereo not given) | nt | 46.0* | 0.8 | -1.4 | 3.5 | nt
CCCn1c(=N)n(CC(=O)C(C)(C)C)c2ccccc21 | 0.9 | 22.9 | 1.3 | 3.0 | -0.8 | 9.2
O=C(NNC(=O)c1cccc2ccccc12)c1ccc2c(c1)OCO2 | 3.7 | -1.5 | 0.4 | -5.9 | 54.0* | -4.0
Cc1noc(C)c1NC(=O)N(C)C[C@H]1Oc2c(NC(=O)C3CCOCC3)cccc2C(=O)N([C@@H](C)CO)C[C@H]1C | nt | nt | nt | nt | -5.1 | nt
CC(=O)Nc1cccc(/C(C)=N/Nc2ccc(S(=O)(=O)Nc3ccccc3C(=O)O)cc2[N+](=O)[O-])c1 | 14.4* | 11.6 | -0.4 | 21.9 | -8.8 | -3.3
Cn1c(SCc2ccc(F)cc2)nnc1-c1ccccn1 | -0.6 | 11.4 | 3.2 | 3.3 | 40.7* | 1.3
N#C/C(=C\c1ccc([N+](=O)[O-])o1)C(=O)Nc1ccc(F)cc1 | -3.6 | 35.4* | -2.0 | 13.3 | nt | 8.2
O=C(N/N=C/c1cccc([N+](=O)[O-])c1)c1cc2ccccc2o1 | 13.2* | 8.8 | 1.0 | 5.9 | nt | -1.2
CCOC(=O)C1=C(C)N=c2s/c(=C/c3ccc(OCC(=O)O)cc3)c(=O)n2C1c1ccc(F)cc1 (stereo not given) | 0.0 | 13.2 | 0.1 | 13.7 | 2.4 | -8.6
Cc1ccc(-c2ccc3c(c2)O[C@H](CN(C)Cc2cccnc2)[C@H](C)CN([C@@H](C)CO)S3(=O)=O)cc1 | nt | nt | nt | nt | -3.5 | nt
Cc1nn2c(N)c(-c3ccccc3)cnc2c1-c1ccccc1 | 1.3 | 9.1 | 3.5 | -4.1 | 50.1* | -1.0
S=c1[nH]nc(-c2ccco2)n1/N=C/c1ccc(Cl)c(Cl)c1 | -2.6 | -2.2 | -1.8 | 26.1 | nt | -19.5
C[C@H]1CN([C@@H](C)CO)C(=O)c2cc(C#CC3(O)CCCC3)cnc2O[C@H]1CN(C)C(=O)C1CCCCC1 | nt | nt | nt | nt | -0.6 | nt
COc1ccc(S(=O)(=O)Nc2ccc3c(c2)CC(=O)N([C@H](C)CO)C[C@H](C)[C@@H](CN(C)S(=O)(=O)c2ccc(F)cc2)O3)cc1 | nt | nt | nt | nt | -0.9 | nt
O=C(C[C@H]1CC[C@H](NS(=O)(=O)c2ccc(F)cc2)[C@@H](CO)O1)NCCc1ccncc1 | nt | nt | nt | nt | 3.7 | nt
O=C(Nc1ccc(Cl)cc1)N(CCCN1CCOCC1)Cc1cccs1 | -2.5 | 5.0 | -1.2 | -2.4 | 8.1 | -3.0
C[C@@H]1CN([C@H](C)CO)C(=O)c2cccc(NC(=O)c3ccncc3)c2O[C@@H]1CN(C)C(=O)Nc1ccc(C(F)(F)F)cc1 | nt | nt | nt | nt | -1.7 | nt
C[C@@H]1CN([C@H](C)CO)C(=O)c2cc(C3=CCCCC3)cnc2O[C@H]1CN(C)C(=O)Cc1cccnc1 | nt | nt | nt | nt | -12.6 | nt
CN1N=C2c3ccccc3CCC2C1c1ccc(C(F)(F)F)cc1 (stereo not given) | -0.6 | nt | nt | nt | nt | nt
C[C@@H]1CN([C@@H](C)CO)S(=O)(=O)c2ccc(-c3ccc(F)cc3)cc2O[C@H]1CN(C)Cc1cccc(F)c1 | nt | nt | nt | nt | -5.0 | nt
